Bioassay records deposited in PubChem BioAssay by National Center for Advancing Translational Sciences (NCATS).
KB-V1 MDR tox – KB-V1 MDR subline cytotoxicity. KB-V1 MDR cells viability, CellTiter-Glo, 72 h. Potency, µM (series often up to 46.1 µM), most hits filed as cytotoxic. 3.4% of 400,000 active. AID 1347076; further: on the % scale 0 is the no-effect control and ±100 the full control effect; nearly all actives have a fitted effect of over 60% in size
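Luminescent ATP read-out (CellTiter-Glo, 10 min) measures survival of drug-selected KB-V1 MDR cells after 72 h, 37 degrees C compound exposure. Medium: phenol-red-free DMEM, 10% FBS. Values from fitted concentration-response curves.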
SW480 rerep – inducers of DNA re-replication in SW480 colon cancer cells; SW480 DNA re-replication, Hoechst DNA content imaging, 48 h; Potency, µM (top dose mostly 46.1 µM), for inactives: at the top dose re-replication activation, hits mostly activators; 1.8% of 340,000 active; AID 624297; further: % of control where 0% means no effect; nearly all actives have a fitted effect of over 55% in size
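Hoechst fluorescence of nuclei (405 nm excitation, 500-530 nm emission) measured by plate-scanning imager after 48 hr compound exposure at 37 C; re-replication scored as increased number of nuclei with elevated intensity.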
TSG101-PTAP inh – blocks PTAP/TSG101 interaction to inhibit HIV-1 budding; Fluorescence polarization, FITC-PTAP peptide / Tsg101 binding; Potency, µM (titrated, usually from 115 µM), without a hit: top-dose activity change, negative = inhibition, usual class: inhibitors; 340,000 tested, under 10 active; AID 493005; active means well fitted inhibition curve with a large enough effect in the main read-out, with a control signal flat, not every such curve was filed as active; inconclusive means small, poorly fitted or top-dose-only effect, or effect the other way, or a change in a side signal; inactive means no such curve, though single readings can be large or run the other way; further: % of control where 0% means no effect
Target sequence (Q99816 whole entry, looked up): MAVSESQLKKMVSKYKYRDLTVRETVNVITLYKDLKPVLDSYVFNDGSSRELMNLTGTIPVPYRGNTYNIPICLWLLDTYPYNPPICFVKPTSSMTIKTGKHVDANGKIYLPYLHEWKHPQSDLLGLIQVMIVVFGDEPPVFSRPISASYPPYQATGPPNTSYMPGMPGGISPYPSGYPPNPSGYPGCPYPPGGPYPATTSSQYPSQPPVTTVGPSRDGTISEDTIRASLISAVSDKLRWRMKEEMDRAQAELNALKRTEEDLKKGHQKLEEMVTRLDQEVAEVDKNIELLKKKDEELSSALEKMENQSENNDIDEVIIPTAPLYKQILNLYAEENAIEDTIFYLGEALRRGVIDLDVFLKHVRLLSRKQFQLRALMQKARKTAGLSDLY
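FP read-out: FITC-PTAP peptide, 50 nM final, binding Tsg101 binding domain, 10 uM final; 20 min, r.t.; 10 mM HEPES pH 7.5, 0.15 M NaCl, 0.01% Tween 20, 3 mM EDTA, 0.1 mM TCEP.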
PINK1 expr mod – modulators of PINK1 expression | AID 624263 | 0.2% of 410,000 active | PINK1 immunofluorescence, high-content cytometry, 24 h | Potency, µM (titrated, usually from 76.6 µM), for inactives: at the top dose activation (PINK1 increase), hits mostly activators; active means well fitted activation curve with a large enough effect; inconclusive means small, poorly fitted or top-dose-only effect; cell line not stated here; further: % of control where 0% means no effect; nearly all actives have a fitted effect of over 65% in size
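Decision-based qHTS: stable cells, 24 h exposure to five compound concentrations, CCCP as control. Fixed cells stained for PINK1 plus nuclear, mitochondrial and cell markers, cytometer read.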
KB-3-1 cytotox – KB-3-1 parental cell cytotoxicity | KB-3-1 viability, CellTiter-Glo ATP luminescence, 72 h | Potency, µM (series often up to 46.1 µM), usual class: cytotoxic | 1.4% of 400,000 active | AID 1347075; further: on the % scale 0 is the no-effect control and ±100 the full control effect; nearly all actives have a fitted effect of over 60% in size
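Multi-concentration cytotoxicity screen in KB-3-1 cells grown in DMEM lacking phenol red with 10% FBS. After 72 h at 37 °C with compound, ATP-dependent luminescence was recorded.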
MCF10A rereplic – DNA re-replication induction in MCF 10a cells; MCF 10A DNA re-replication, Hoechst nuclear intensity, 48 h; Potency, µM (series often up to 46.1 µM), for the others: at the highest dose activity, positive = re-replication, most hits filed as activators; 2.9% of 350,000 active; AID 624296; further: % of control where 0% means no effect; nearly all actives have a fitted effect of over 50% in size
* marks the source's active call; other numbers are inactive results; ! = not active in a repeat; [ ] = dose if it differs, or a comment. Only some compounds are listed: those with a hit (about 6.8% of all), similar ones and a draw of the others. Unless noted, the call rests on the fitted dose curve; in most records, active means well fitted curve in the direction sought with a large enough effect; inconclusive means small, poorly fitted or top-dose-only effect, or another doubt; inactive means no such curve, though single readings can be large; an effect the other way counts as inactive or inconclusive. Potency means the concentration at half of the fitted maximal effect.

For O=[N+]([O-])c1ccc(NC(=S)N2CCc3ccccc3C2)cc1 the results were KB-V1 MDR tox 23.1µM*, SW480 rerep -65.9%, TSG101-PTAP inh -0.8%, PINK1 expr mod 13.2%, KB-3-1 cytotox inactive and MCF10A rereplic 8.4%.
`COc1cc2c(cc1OC)C(C(C(=O)N(CCc1ccc(OC)c(OC)c1OC)CCc1ccc(OC)c(OC)c1OC)c1ccccc1)=NCC2` (stereo unspecified) gave KB-V1 MDR tox inconclusive, SW480 rerep 4.3%, PINK1 expr mod 2.4%, KB-3-1 cytotox inconclusive and MCF10A rereplic 4.1%.
`CC(=O)c1ccccc1NC(=O)COc1ccc(N(C)S(=O)(=O)c2ccc(C)c(C)c2)cc1` gave KB-V1 MDR tox inactive, SW480 rerep 6.1%, TSG101-PTAP inh -6.8%, PINK1 expr mod 2.5%, KB-3-1 cytotox inactive and MCF10A rereplic 20.6µM*.
For CCC(C)Sc1cc(-c2nc3ccc(Cl)cn3c2NC2CCCCC2)ccc1OC (stereo unspecified) the results were KB-V1 MDR tox 10.3µM*!, SW480 rerep inconclusive, TSG101-PTAP inh 4.6%, PINK1 expr mod inconclusive, KB-3-1 cytotox inconclusive and MCF10A rereplic inconclusive.
Cc1ccc(CNCc2c(C(=O)O)n(Cc3ccc(C)cc3)c3cc(C)ccc23)cc1 was read as KB-V1 MDR tox inactive, PINK1 expr mod 5.2% and KB-3-1 cytotox inactive.
Screening C=CCn1c(=O)c2ccccc2n2c(SCc3nnc(-c4ccccc4Br)o3)nnc12 returned KB-V1 MDR tox inactive, SW480 rerep 15.4%, TSG101-PTAP inh -1.1%, PINK1 expr mod -0.5%[38.3 µM], KB-3-1 cytotox inactive and MCF10A rereplic 23.1µM*.
Screening CCC1CCCCN1S(=O)(=O)c1ccc(C(=O)Nc2nnc(-c3cccs3)o2)cc1 (stereo unspecified) returned KB-V1 MDR tox 5.01µM*, SW480 rerep inconclusive, TSG101-PTAP inh -9.9%, PINK1 expr mod 1.7%, KB-3-1 cytotox inconclusive and MCF10A rereplic inconclusive.
For CC1CCCN(S(=O)(=O)c2ccc(C(=O)Nc3nnc(-c4ccccc4Cl)o3)cc2)C1 (stereo unspecified) the results were KB-V1 MDR tox inconclusive, SW480 rerep inconclusive, TSG101-PTAP inh 0.8%, PINK1 expr mod 2.4%, KB-3-1 cytotox 7.31µM* and MCF10A rereplic inconclusive.
`Cc1ccccc1NC(=O)C(Cl)=C(Cl)Cl` gave KB-V1 MDR tox inconclusive, SW480 rerep inconclusive, TSG101-PTAP inh -1.4%, PINK1 expr mod -2.6%, KB-3-1 cytotox inconclusive and MCF10A rereplic 18.4µM*.
Screening CN1CCN(S(=O)(=O)c2ccc(N3CCN(C(c4ccccc4)c4ccccc4)CC3)nc2)CC1 returned KB-V1 MDR tox inactive, SW480 rerep 11.1%, TSG101-PTAP inh -1.2%, PINK1 expr mod 0.9%, KB-3-1 cytotox inconclusive and MCF10A rereplic inconclusive.
For CCC(CC)c1nn2c(N)c(/C=C3\C=Nc4ccccc43)c(=O)nc2s1 the results were KB-V1 MDR tox inactive, SW480 rerep inconclusive, TSG101-PTAP inh 0.8%, PINK1 expr mod 17.0%, KB-3-1 cytotox inactive and MCF10A rereplic 3.26µM*.
Screening COc1ccc2c(c1)OC[C@H]1[C@H]2N2C(=O)c3cc(F)ccc3NC(=O)[C@@]2(C)[C@H]1c1ccccc1 returned KB-V1 MDR tox inconclusive, SW480 rerep inconclusive, PINK1 expr mod 5.7%, KB-3-1 cytotox inconclusive and MCF10A rereplic inconclusive.
Screening O=C(NCc1ccncc1)c1ccc(Cn2cc(C(F)(F)F)ccc2=O)cc1 returned KB-V1 MDR tox inactive, SW480 rerep 0.2%, TSG101-PTAP inh -5.7%, PINK1 expr mod -3.1%, KB-3-1 cytotox inactive and MCF10A rereplic 1.8%.
Cc1nc2nncn2c(NCc2ccc(F)cc2)c1C was read as KB-V1 MDR tox inactive, PINK1 expr mod 0.3% and KB-3-1 cytotox inconclusive.
`CCN(c1ccc(C)cc1C)S(=O)(=O)c1nnc(NC(=O)c2ccccc2OC)s1` gave PINK1 expr mod -0.3%.
